# According to PubChem BioAssay (NCI):
# Where “and” joins values, the source holds several entries; their conditions need not be identical. Equal values may be shown once. The panel holds about 83,000 compounds, 20% with a hit somewhere; the sample as a whole holds those more often.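 The test compound was applied at a single concentration to cells in 96-well plates for 48 hours, and percent growth was recorded.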 Calls of active or inactive are those of the source. Rule for the calls: active = growth percent below 10; inactive = the rest.
# Test system: MDA-MB-468 breast
# Experiment: NCI-60 one-dose screen, 48 h (100 = growth as untreated, 0 = no growth, -100 = all killed)
# Settings: 10 µM unless noted
row,Structure (SMILES),growth
1,Nc1c(C(=O)Nc2cccc3cnccc23)sc2nc3c(cc12)C(=O)CCC3,47.9% (inactive)
2,CS(=O)c1nccc(-c2c(-c3ccc(F)c(OCc4ccccc4)c3)nc3sccn23)n1 (centres undefined),-19.4% (active)
3,O=c1ccc2ccccc2o1,114% (inactive)
4,CCN(C(=O)N1CCN(c2cc3c(cc2F)c(=O)c(C(=O)O)cn3C2CC2)CC1)c1nc(-c2ccc(Cl)cc2)cs1,-2.66% (active)
5,CCOC(=O)c1c(O)c2cc(-c3ccccc3)nc(OCC)c2c(=O)n1C,89% (inactive)
6,COc1ccc(C(=O)/C=C/c2ccc(OCc3ccc(Cl)cc3)c(OC)c2)cc1OC,50.9% (inactive)
7,CCCCn1c(C)nc2cc(Nc3nc(Cl)nc4nc[nH]c34)ccc21,44.3% (inactive)
8,Nc1c(C(=O)C[C@@H](N)CO)ccc2c1C(=O)CCO2,-14.1% (active)
9,O=C(Nc1ccc(Br)cc1)c1cc(Br)ccc1O,-18.1% (active) and 15% (inactive)
10,CC(C)(C)c1ccc(OC(=O)Nc2ccccc2)cc1,112% (inactive)
11,COc1cc2ccnc(C=O)c2cc1OC,82.5% (inactive)
12,COc1ccccc1C(=O)Nc1cccc(NC(=O)c2ccoc2C)c1,14% (inactive)
13,Cc1ncc([N+](=O)[O-])n1CCOc1ccc(C(=O)/C=C/c2ccc(C(F)(F)F)cc2)cc1,71.3% (inactive)
14,Cc1cc(-c2ccc(N=Nc3ccc4c(S(=O)(=O)O)cc(S(=O)(=O)O)c(N)c4c3O)c(C)c2)ccc1N=Nc1ccc2c(S(=O)(=O)O)cc(S(=O)(=O)O)c(N)c2c1O,98.2% (inactive)
